Source: PubChem BioAssay (EPA / NIEHS)
Records with an inconclusive call do not appear. Calls of active or inactive are those of the source. The calls were made as follows, unless noted: active = hit-call score of the fitted dose curve at least 0.9, where 1 is the maximum; inactive = score below 0.9.

How the values were obtained:
[1] = target: human Matrix Metalloproteinase-9 (MMP9), MMP9 (gene 4318) (UniProt P14780); assay: NVS_ENZ_hMMP9: NovaScreen (NVS) Enzymatic Assay for human Matrix Metalloproteinase-9 (MMP9) (AID 2283190; active = hit-call score of the fitted dose curve at least 0.9, where 1 is the maximum;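 also: cell-free recombinant MMP9 protease activity read by fluorescent substrate signal; active means inhibition seen as loss of fluorescence signal versus DMSO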)
human Matrix Metalloproteinase-9 (MMP9), MMP9 (gene 4318), sequence (P14780 whole entry, looked up): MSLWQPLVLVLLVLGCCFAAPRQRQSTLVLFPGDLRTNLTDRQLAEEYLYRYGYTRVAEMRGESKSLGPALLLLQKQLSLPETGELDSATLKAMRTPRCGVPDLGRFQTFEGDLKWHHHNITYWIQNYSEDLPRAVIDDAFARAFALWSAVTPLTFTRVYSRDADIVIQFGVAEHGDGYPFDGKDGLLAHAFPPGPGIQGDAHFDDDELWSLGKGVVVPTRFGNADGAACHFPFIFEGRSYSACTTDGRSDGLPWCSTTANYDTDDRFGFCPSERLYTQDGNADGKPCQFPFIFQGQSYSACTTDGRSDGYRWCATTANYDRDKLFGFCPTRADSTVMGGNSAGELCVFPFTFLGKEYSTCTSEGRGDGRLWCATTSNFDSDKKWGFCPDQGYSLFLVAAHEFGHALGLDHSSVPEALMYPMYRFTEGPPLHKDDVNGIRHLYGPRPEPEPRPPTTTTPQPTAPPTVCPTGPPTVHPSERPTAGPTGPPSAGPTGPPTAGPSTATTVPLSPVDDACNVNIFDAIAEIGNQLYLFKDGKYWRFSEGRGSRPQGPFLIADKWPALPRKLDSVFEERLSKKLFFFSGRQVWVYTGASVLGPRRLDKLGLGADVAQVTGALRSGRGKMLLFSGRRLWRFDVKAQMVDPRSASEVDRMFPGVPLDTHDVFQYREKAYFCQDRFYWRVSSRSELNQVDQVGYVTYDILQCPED
How it was run: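 Cell-free fluorescence-intensity enzyme activity assay using extracted protein, read 1 h after dosing. Loss of signal versus DMSO baseline indicates inhibition; primary screen in duplicate at 25 uM, actives followed up in concentration series.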

[2] = target: human CYP19A1, CYP19A1 (gene 1588) (UniProt P11511); assay: NVS_ADME_hCYP19A1: NovaScreen (NVS) CYP450-related Enzyme Activity (ADME) Assay for human CYP19A1 (AID 2283098; active = hit-call score of the fitted dose curve at least 0.9, where 1 is the maximum;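 as to AC50: potency for inhibitors seen as loss of fluorescent enzyme signal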)
human CYP19A1, CYP19A1 (gene 1588), sequence (P11511 whole entry, looked up): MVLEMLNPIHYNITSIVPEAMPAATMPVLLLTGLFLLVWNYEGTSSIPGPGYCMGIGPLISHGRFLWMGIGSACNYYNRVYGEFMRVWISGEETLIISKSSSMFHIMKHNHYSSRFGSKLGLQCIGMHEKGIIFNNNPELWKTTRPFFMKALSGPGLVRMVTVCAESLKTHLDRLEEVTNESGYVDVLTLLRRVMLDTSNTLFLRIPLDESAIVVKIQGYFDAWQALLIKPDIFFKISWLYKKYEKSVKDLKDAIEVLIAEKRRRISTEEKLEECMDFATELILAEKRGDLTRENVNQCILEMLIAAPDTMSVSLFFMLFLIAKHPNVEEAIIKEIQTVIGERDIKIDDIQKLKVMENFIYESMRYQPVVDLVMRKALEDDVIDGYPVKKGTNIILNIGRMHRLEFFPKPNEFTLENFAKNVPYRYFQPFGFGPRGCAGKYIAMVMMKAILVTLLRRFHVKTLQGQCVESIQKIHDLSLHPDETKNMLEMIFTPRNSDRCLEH
How it was run: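 Cell-free enzyme assay with recombinant protein and a specific fluorogenic substrate, read by fluorescence intensity 0.5 h after dosing. Primary screen ran in duplicate at 10 uM; actives were retested in concentration series. Loss of signal versus acetonitrile baseline.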

[3] = target: Mitogen-activated protein kinase 3 (Homo sapiens) (UniProt P27361); assay: NVS_ENZ_hMAPK3: NovaScreen (NVS) Enzymatic Assay for human Mitogen-Activated Protein Kinase 3 (MAPK 3) (AID 2283177; active = hit-call score of the fitted dose curve at least 0.9, where 1 is the maximum)
Mitogen-activated protein kinase 3 (Homo sapiens), sequence (P27361 whole entry, looked up): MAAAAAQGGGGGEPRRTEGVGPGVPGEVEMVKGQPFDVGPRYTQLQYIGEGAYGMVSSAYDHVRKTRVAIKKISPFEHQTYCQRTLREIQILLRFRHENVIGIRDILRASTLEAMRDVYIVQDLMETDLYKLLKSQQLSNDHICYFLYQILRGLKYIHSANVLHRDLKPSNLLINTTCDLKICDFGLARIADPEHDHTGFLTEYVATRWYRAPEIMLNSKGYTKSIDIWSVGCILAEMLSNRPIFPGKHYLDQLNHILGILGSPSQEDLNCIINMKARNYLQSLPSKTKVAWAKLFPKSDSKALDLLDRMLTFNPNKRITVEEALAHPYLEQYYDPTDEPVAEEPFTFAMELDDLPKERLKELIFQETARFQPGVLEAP
How it was run: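 Cell-free enzymatic assay with recombinant protein and specific substrate; fluorescence and electrophoretic mobility shift read-out 1 h after dosing. Primary screen duplicate at 25 uM; actives then run in concentration-response up to 50 uM, loss of signal versus DMSO.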

[4] = target: rat CYP2A1, Cyp2a1 (gene 24894) (UniProt P11711); assay: NVS_ADME_rCYP2A1: NovaScreen (NVS) CYP450-related Enzyme Activity (ADME) Assay for rat CYP2A1 (AID 2283114)
rat CYP2A1, Cyp2a1 (gene 24894), sequence (P11711 whole entry, looked up): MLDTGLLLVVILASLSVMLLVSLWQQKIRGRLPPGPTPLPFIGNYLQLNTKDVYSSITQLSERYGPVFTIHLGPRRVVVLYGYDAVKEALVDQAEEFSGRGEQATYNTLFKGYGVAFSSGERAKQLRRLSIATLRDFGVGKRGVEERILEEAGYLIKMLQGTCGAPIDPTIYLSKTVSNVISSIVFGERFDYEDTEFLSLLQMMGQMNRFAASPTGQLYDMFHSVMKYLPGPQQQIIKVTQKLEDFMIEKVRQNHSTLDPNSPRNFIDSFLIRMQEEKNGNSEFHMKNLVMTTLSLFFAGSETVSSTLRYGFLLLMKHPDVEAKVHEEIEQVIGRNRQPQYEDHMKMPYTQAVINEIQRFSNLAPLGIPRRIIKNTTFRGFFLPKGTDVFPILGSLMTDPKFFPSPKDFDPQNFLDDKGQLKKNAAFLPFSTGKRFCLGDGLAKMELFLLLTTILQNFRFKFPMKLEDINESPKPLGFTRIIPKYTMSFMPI
How it was run: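 Recombinant rat CYP2A1, cell-free, fluorogenic substrate turnover read by fluorescence intensity 0.75 h after dosing. Primary screen at 10 uM in duplicate; actives rerun as concentration-response up to 20 uM; loss of signal versus acetonitrile control.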

[5] = read-out: Monokine induced gamma interferon (MIG), CXCL9 (gene 4283); assay: BSK_SAg_MIG: BioMAP Diversity Plus: SAg Assay for Monokine induced gamma interferon (MIG) Biomarker Activity (AID 2283092); conditions: primary human HUVEC with PBMC; actives raise or lower the signal
How it was run: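 ELISA readout of MIG/CXCL9; primary human umbilical vein endothelial cells co-cultured with peripheral blood mononuclear cells; 24 h post-dose; gain/loss fit vs DMSO baseline.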

[6] = BSK_SAg_PBMCCytotoxicity: PBMC Cytotoxicity Assessment in the BioMAP Diversity Plus: SAg Assay (AID 2283093); conditions: primary human HUVEC with PBMC;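 also: PBMC viability measured as Alamar Blue reduction fluorescence at 546/580 nm; fitted both ways against DMSO so a hit may be loss or gain of signal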;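 as to AC50: PBMC superantigen activated with SEB plus TSST-1 one hour after compound addition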
How it was run: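 Human umbilical vein endothelial cells co-cultured with PBMC; PBMC (75,000/well) pre-treated with compound 1 h, then activated with SEB and TSST-1 (20 ng/mL final each) for 90 h. Alamar Blue added 6 h, fluorescence 546/580 nm; bidirectional fit versus DMSO.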

[7] = read-out: Interleukin-8 (IL8), CXCL8 (gene 3576); assay: BSK_SAg_IL8: BioMAP Diversity Plus: SAg Assay for Interleukin-8 (IL8) Biomarker Activity (AID 2283094); conditions: primary human HUVEC with PBMC; actives raise or lower the signal
How it was run: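 In this co-culture of human umbilical vein endothelium with peripheral blood mononuclear cells, IL-8 is assayed by ELISA at 24 h. DMSO serves as baseline for bidirectional curve fitting.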

[8] = BSK_SAg_Proliferation: Cell Proliferation Assessment in the BioMAP Diversity Plus: SAg Assay (AID 2283095); conditions: primary human HUVEC with PBMC;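 also: relative cell number as total protein by SRB absorbance in sub-confluent culture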
How it was run: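 Readout is SRB-stained protein (560 nm) in a primary human HUVEC and PBMC co-culture; sub-confluent cultures are read at 96 h. Activity is fitted bidirectionally using DMSO as baseline.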

[9] = BSK_SAg_SRB: Viability Assessment in the BioMAP Diversity Plus: SAg Assay (AID 2283096); conditions: primary human HUVEC with PBMC;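 also: cells read one day after compound addition; hits may be either gain or loss of signal compared with DMSO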
How it was run: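 Endothelial/PBMC primary human co-culture; compound 24 h; fix 10% TCA, stain 0.1% SRB, A560; protein content as cytotoxicity proxy; bidirectional curve fit, DMSO = baseline.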

[10] = target: Cytochrome P450 2C19 (Homo sapiens) (UniProt P33261); assay: NVS_ADME_hCYP2C19: NovaScreen (NVS) CYP450-related Enzyme Activity (ADME) Assay for human CYP2C19 (AID 2283113; active = hit-call score of the fitted dose curve at least 0.9, where 1 is the maximum;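 also: potency for inhibition seen as loss of fluorescent signal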)
How it was run: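 Biochemical CYP2C19 inhibition screen: insect-cell recombinant protein plus fluorescent substrate, 1 h, fluorescence intensity. Acetonitrile defined baseline activity. Single 10 uM concentration in duplicate, with concentration-response follow-up for actives.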

[11] = target: human Dual Specificity Protein Phosphatase 3 (DUSP3), DUSP3 (gene 1845) (UniProt P51452); assay: NVS_ENZ_hDUSP3: NovaScreen (NVS) Enzymatic Assay for human Dual Specificity Protein Phosphatase 3 (DUSP3) (AID 2283152; active = hit-call score of the fitted dose curve at least 0.9, where 1 is the maximum;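 also: phosphatase activity of recombinant human DUSP3 on a fluorogenic substrate without cells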)
human Dual Specificity Protein Phosphatase 3 (DUSP3), DUSP3 (gene 1845), sequence (P51452 whole entry, looked up): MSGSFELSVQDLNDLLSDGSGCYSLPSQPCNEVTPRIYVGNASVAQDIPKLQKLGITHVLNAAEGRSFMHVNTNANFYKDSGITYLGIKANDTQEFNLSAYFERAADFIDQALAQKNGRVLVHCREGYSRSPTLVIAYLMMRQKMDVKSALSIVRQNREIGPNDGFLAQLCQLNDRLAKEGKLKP
How it was run: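 Cell-free assay with recombinant human DUSP3 and fluorogenic substrate, read by fluorescence intensity. Primary screen ran duplicate at 25 uM; actives followed up in concentration series; loss of signal versus DMSO scored.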

[12] = target: human Beta-secretase (BACE), BACE1 (gene 23621) (UniProt P56817); assay: NVS_ENZ_hBACE: NovaScreen (NVS) Enzymatic Assay for human Beta-secretase (BACE) (AID 2283140; active = hit-call score of the fitted dose curve at least 0.9, where 1 is the maximum;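 also: hits are inhibitors that reduce fluorescent substrate signal versus DMSO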)
human Beta-secretase (BACE), BACE1 (gene 23621), sequence (P56817 whole entry, looked up): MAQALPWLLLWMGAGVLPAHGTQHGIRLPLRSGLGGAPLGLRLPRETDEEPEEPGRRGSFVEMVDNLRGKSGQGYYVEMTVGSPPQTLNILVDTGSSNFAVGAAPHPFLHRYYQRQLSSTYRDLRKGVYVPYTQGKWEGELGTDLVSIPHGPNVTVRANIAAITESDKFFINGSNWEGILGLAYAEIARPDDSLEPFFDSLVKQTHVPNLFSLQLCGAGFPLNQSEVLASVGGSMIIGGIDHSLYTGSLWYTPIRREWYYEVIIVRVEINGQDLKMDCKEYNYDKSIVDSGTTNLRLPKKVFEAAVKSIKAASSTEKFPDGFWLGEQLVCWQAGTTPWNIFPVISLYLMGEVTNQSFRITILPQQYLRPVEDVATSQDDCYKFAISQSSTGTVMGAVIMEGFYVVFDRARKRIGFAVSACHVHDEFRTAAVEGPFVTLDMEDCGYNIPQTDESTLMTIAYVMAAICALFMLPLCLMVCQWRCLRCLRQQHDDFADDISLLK
How it was run: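 Recombinant BACE1 (SF9 extract) incubated with compound and fluorescent substrate, 1 h. Plates carried positive and DMSO negative controls. Initial single dose 25 uM, duplicate; confirmation by concentration series.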

[13] = target: human Esterase Plasma (ES), BCHE (gene 590) (UniProt P06276); assay: NVS_ENZ_hES: NovaScreen (NVS) Enzymatic Assay for human Esterase Plasma (ES) (AID 2283157; active = hit-call score of the fitted dose curve at least 0.9, where 1 is the maximum)
human Esterase Plasma (ES), BCHE (gene 590), sequence (P06276 whole entry, looked up): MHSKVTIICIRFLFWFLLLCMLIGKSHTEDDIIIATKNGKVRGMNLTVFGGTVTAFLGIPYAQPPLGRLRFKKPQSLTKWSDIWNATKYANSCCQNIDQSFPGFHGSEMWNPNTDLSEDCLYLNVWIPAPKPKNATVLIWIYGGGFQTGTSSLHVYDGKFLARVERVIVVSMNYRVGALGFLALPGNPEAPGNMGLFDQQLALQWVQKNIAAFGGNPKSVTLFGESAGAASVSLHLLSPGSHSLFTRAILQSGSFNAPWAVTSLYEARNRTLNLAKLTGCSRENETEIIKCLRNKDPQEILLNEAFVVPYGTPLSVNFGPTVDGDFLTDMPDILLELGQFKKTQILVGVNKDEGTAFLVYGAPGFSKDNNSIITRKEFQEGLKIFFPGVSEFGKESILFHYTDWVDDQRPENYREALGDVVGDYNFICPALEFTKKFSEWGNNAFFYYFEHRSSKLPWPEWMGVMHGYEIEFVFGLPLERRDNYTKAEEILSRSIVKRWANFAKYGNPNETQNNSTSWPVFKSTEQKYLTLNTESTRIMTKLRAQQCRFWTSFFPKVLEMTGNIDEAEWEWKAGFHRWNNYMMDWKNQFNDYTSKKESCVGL
How it was run: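 Cell-free enzyme assay using esterase extracted from human plasma; colorimetric absorbance read 0.25 hour after dosing. Single-concentration duplicate screen at 25 uM, then concentration-response up to 50 uM; loss of signal scored against DMSO baseline.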

[14] = target: human Caspase 5 (CASP5), CASP5 (gene 838) (UniProt P51878); assay: NVS_ENZ_hCASP5: NovaScreen (NVS) Enzymatic Assay for human Caspase 5 (CASP5) (AID 2283137; active = hit-call score of the fitted dose curve at least 0.9, where 1 is the maximum)
human Caspase 5 (CASP5), CASP5 (gene 838), sequence (P51878 whole entry, looked up): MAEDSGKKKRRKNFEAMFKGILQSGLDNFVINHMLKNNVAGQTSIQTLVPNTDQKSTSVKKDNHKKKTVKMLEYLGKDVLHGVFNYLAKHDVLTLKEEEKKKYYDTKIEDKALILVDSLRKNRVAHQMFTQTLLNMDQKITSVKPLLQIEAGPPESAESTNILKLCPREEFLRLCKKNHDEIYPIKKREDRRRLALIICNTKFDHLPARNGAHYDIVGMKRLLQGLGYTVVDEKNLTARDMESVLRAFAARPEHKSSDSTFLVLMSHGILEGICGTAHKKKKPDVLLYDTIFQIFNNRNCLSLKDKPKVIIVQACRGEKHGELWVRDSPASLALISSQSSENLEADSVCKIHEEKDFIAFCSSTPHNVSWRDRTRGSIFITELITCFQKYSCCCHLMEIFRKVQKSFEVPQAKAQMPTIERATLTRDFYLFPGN
How it was run: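 Cell-free protease assay with bacterially expressed CASP5 and a fluorescent substrate, measured at 2 h. Values fitted relative to DMSO as baseline, from concentration-response series topping at 50 uM.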

[15] = target: human CYP2D6, CYP2D6 (gene 1565) (UniProt P10635); assay: NVS_ADME_hCYP2D6: NovaScreen (NVS) CYP450-related Enzyme Activity (ADME) Assay for human CYP2D6 (AID 2283107; active = hit-call score of the fitted dose curve at least 0.9, where 1 is the maximum)
human CYP2D6, CYP2D6 (gene 1565), sequence (P10635 whole entry, looked up): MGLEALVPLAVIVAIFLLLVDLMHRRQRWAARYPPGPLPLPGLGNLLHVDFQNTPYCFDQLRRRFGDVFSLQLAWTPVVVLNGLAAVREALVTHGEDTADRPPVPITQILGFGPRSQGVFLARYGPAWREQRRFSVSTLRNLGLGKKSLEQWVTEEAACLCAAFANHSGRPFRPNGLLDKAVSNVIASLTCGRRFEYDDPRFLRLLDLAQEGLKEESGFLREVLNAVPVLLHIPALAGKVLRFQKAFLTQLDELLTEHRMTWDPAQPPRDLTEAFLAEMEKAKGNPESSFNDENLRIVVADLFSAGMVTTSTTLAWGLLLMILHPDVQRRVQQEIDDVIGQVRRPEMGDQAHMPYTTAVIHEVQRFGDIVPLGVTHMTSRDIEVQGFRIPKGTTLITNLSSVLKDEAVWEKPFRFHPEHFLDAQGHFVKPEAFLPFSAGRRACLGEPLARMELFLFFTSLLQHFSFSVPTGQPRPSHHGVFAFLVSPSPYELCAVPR
How it was run: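 Biochemical fluorescence assay, insect-cell-derived enzyme. Read at 1 h; inhibition taken from loss of signal against acetonitrile. Screened at 10 uM in duplicate, with concentration series for actives.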

For `c1ccc2[nH]cnc2c1`, the AC50 [1] was 7.49 µM (active).

In the case of `CCC(C)=O`, the AC50 [1] is reported as 6.96 µM (active).

With `CN1C(=O)c2ccccc2C1=O` the outcome [2] was “inactive”.

In the case of `[O-]n1ccccc1=S.[O-]n1ccccc1=S.[Zn+2]`, the outcome [3] is reported as “inactive”.

With `C=Cc1ccc(C)cc1` the outcome [4] was “inactive”.

In the case of `CN(C)C(=S)SC(=S)N(C)C`, the outcome [5] is reported as “inactive”, the AC50 [6] is reported as 1.25 µM (active) and the outcome [7] is reported as “inactive”. The AC50 [8] was 0.0189 µM (active), the outcome [9] was “inactive” and the AC50 [10] was 1.03 µM (active). For the same compound, the AC50 [11] was 0.326 µM (active).

With `O=C1OC[C@H](Cc2cccc(O)c2)[C@H]1Cc1cccc(O)c1` the outcome [5] was “inactive”, the outcome [6] was “inactive” and the outcome [7] was “inactive”. For the same compound, the outcome [8] was “inactive”, the outcome [9] was “inactive” and the AC50 [10] was 0.686 µM (active). For the same compound, the AC50 [1] was 5.03 µM (active).

In the case of `CCOCCOCCOCC`, the outcome [12] is reported as “inactive” and the AC50 [1] is reported as 15.4 µM (active).

In the case of `CC(C)(C)CC(C)(C)c1ccc(OCCOCC[N+](C)(C)Cc2ccccc2)cc1`, the AC50 [5] is reported as 6.44 µM (active), the AC50 [6] is reported as 3.23 µM (active) and the AC50 [7] is reported as 2.46 µM (active). The AC50 [8] was 0.773 µM (active), the AC50 [9] was 8.46 µM (active) and the AC50 [13] was 0.791 µM (active).

In the case of `CSCCC=O`, the outcome [5] is reported as “inactive”, the outcome [6] is reported as “inactive” and the outcome [7] is reported as “inactive”. For the same compound, the AC50 [8] was 38.6 µM (active), the outcome [9] was “inactive” and the AC50 [10] was 0.29 µM (active). The AC50 [1] was 0.684 µM (active).

For `C=CCCCCCCCCCC`, the outcome [1] was “inactive”.

In the case of `NC(=S)NNC(N)=S`, the AC50 [11] is reported as 4.96 µM (active) and the AC50 [1] is reported as 3.45 µM (active).

With `CCCC[O][Al]([O]CCCC)[O]CCCC` the AC50 [14] was 0.138 µM (active) and the outcome [12] was “inactive”.

In the case of `CCCCCCC(=O)c1ccccc1`, the AC50 [2] is reported as 5.7 µM (active).

In the case of `c1ccc(Oc2ccccc2)cc1`, the outcome [5] is reported as “inactive”, the outcome [6] is reported as “inactive” and the outcome [7] is reported as “inactive”. The outcome [8] was “inactive”, the outcome [9] was “inactive” and the outcome [14] was “inactive”. The outcome [1] was “inactive”.

With `CS(C)=O` the outcome [2] was “inactive”.

With `CCCCCC(C)=O` the outcome [12] was “inactive”.

In the case of `CCCCC(CC)COC(C)=O` (centres undefined), the AC50 [15] is reported as 5 µM (active).

In the case of `C=C(C)C(=O)OCC(CC)(COC(=O)C(=C)C)COC(=O)C(=C)C`, the outcome [5] is reported as “inactive”, the outcome [6] is reported as “inactive” and the outcome [7] is reported as “inactive”. For the same compound, the AC50 [8] was 8.4 µM (active), the outcome [9] was “inactive” and the AC50 [12] was 17.1 µM (active). The AC50 [11] was 12.4 µM (active) and the AC50 [1] was 0.749 µM (active).

In the case of `C=C(C#N)C(=O)OCC`, the AC50 [1] is reported as 8.63 µM (active).

With `c1ccc(CCc2ccccc2)cc1` the AC50 [5] was 34.1 µM (active), the AC50 [6] was 34.2 µM (active) and the AC50 [7] was 31.6 µM (active). The AC50 [9] was 35.9 µM (active).

With `Cc1cc(CCC(=O)OCCOCCOCCOC(=O)CCc2cc(C)c(O)c(C(C)(C)C)c2)cc(C(C)(C)C)c1O` the outcome [5] was “inactive”, the AC50 [6] was 25.2 µM (active) and the outcome [7] was “inactive”. The AC50 [8] was 25.3 µM (active), the AC50 [9] was 32.2 µM (active) and the AC50 [10] was 2.45 µM (active).
